Columns and labels:
Conditions in all cases: concentration: 1 μM, replicates: in singlicate; n = 1
MAP3K15 = tested on: MAP3K15
MAP3K1 = tested on: MAP3K1
MAP3K2 = tested on: MAP3K2
MAP3K3 = tested on: MAP3K3
MAP3K4 = tested on: MAP3K4
MAP4K2 = tested on: MAP4K2
MAP4K3 = tested on: MAP4K3
MAP4K4 = tested on: MAP4K4
MAP4K5 = tested on: MAP4K5
MAPKAPK2 = tested on: MAPKAPK2
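Also: KINOMEscan kinase panel screen.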

SMILES	%Inh (MAP3K15)	%Inh (MAP3K1)	%Inh (MAP3K2)	%Inh (MAP3K3)	%Inh (MAP3K4)	%Inh (MAP4K2)	%Inh (MAP4K3)	%Inh (MAP4K4)	%Inh (MAP4K5)	%Inh (MAPKAPK2)
COc1cc(Nc2nccc(N3CCC(NS(=O)(=O)c4ccc(NC(C)=O)cc4)CC3)n2)cc(OC)c1OC [GSK1379825]	0%	11%	18%	0%	31%	0%	40%	68%	53%	0%
Cc1ccccc1CC(=O)N1CCc2cc(-c3cn(C)c4ncnc(N)c34)ccc21 [GSK2603346]	20%	19%	88%	62%	90%	29%	97.8%	0%	88%	7%
CCn1cnc2c(NCc3ccccc3)ncnc21 [SKF-96418]	22%	16%	14%	0%	2%	0%	0%	0%	0%	0%
CN(c1ccc(NC(=O)N2CCN(CCCN3CCOCC3)CC2)cc1)c1ccnc(Nc2ccc(CS(C)(=O)=O)cc2)n1.Cl [GW830899]	0%	0%	0%	8%	15%	0%	18%	7%	30%	0%
O=C(Nc1n[nH]c2nc(-c3cccc(O)c3)ccc12)C1CC1 [SB-711805]	15%	17%	14%	50%	0%	9%	0%	13%	0%	0%
COc1ccc(C)c(Nc2ccnc(Nc3ccc(-c4cnc[nH]4)cc3)n2)c1.Cl [GW784041]	0%	0%	0%	28%	18%	0%	6%	23%	19%	0%
Cc1ccc(O)cc1Nc1ccnc2ccc(C(C)(C)C)cc12 [GW856805]	26%	27%	32%	31%	23%	43%	0%	0%	4%	0%
Cn1cc(-c2ccc3c(c2)CCN3C(=O)Cc2cc(F)cc(F)c2F)c2c(N)ncnc21 [GSK2634140]	7%	10%	87%	50%	80%	0%	78%	0%	81%	7%
O=C1NC(=O)C(c2ccccc2Cl)=C1Nc1cccc(Cl)c1 [SB-342409]	0%	10%	1%	3%	3%	0%	5%	0%	0%	37%

Source: PMC5540273 (PLoS ONE, 2017)
